From ChEMBL document CHEMBL3988442, “University of Dundee, Small-Polar-MMV Screening Library” (2021)
For some of these results: Entries with a potency or affinity are not part of this list.

Assays:
Design in all cases: scale not given: direction of the effect not stated beside the values
[1] = molecular target: Protein translocase subunit SecA (Escherichia coli (strain K12)) (UniProt P10408); test: Assay to Identify E. coli SecA ATPase Inhibitors; assay type: functional; conditions: 30 µM
[2] = molecular target: T1, Ubiquitin-activating enzyme e1, putative (Leishmania donovani (strain BPK282A1)) (UniProt E9BSI1); test: Leishmania donovani Ubiquitin Activating Enzyme (LdE1); assay type: functional; conditions: 30 µM
T1 sequence (whole entry): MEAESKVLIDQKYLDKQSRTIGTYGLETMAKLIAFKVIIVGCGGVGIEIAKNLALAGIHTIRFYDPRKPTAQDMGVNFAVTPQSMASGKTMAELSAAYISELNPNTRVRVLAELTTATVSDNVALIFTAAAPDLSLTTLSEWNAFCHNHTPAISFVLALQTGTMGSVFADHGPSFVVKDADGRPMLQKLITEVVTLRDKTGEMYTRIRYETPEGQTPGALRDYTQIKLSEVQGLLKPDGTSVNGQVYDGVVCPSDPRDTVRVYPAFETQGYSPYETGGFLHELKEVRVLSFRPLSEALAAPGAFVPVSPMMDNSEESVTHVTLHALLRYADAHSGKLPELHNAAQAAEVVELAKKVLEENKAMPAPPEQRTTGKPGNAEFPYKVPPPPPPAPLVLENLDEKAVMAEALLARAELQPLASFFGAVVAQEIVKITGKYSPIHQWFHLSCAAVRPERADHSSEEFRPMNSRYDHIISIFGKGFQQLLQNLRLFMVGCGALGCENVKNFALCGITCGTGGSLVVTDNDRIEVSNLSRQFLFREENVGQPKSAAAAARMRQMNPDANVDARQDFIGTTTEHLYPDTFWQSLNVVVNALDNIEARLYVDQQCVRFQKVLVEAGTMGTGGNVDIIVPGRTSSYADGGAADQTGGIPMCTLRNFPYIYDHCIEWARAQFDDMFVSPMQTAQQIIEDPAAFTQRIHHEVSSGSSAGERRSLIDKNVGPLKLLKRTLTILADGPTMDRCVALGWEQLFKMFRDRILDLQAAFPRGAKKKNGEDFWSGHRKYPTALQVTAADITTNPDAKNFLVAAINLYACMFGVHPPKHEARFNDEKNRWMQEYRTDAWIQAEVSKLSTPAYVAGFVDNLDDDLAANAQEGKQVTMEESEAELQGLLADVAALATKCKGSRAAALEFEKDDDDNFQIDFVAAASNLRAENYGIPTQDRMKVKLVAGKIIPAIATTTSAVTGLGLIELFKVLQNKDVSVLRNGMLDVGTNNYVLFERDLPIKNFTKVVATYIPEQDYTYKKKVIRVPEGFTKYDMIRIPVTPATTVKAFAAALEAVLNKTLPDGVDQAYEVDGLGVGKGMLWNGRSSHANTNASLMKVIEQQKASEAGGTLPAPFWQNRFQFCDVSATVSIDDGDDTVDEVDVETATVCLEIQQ

[3] = molecular target: AMP-activated protein kinase, AMPK (Homo sapiens) (UniProt P54646+O43741+P54619+Q9UGJ0+Q9Y478+Q13131+Q9UGI9); test: AMP-dependent Kinase enzyme assay. An in vitro enzyme assay that detects ADP turnover that is directly proportional to AMPK activity. This uses naive AMPK that is activated during the assay with MK-8722; assay type: functional; conditions: 30 µM
[4] = molecular target: Sialic acid-binding Ig-like lectin 9 (Homo sapiens) (UniProt Q9Y336); test: Hs-Siglec9 ALPHAscreen SOP 20170721; conditions: 10 µM
Chain of Sialic acid-binding Ig-like lectin 9 (Homo sapiens) (Q9Y336 whole entry): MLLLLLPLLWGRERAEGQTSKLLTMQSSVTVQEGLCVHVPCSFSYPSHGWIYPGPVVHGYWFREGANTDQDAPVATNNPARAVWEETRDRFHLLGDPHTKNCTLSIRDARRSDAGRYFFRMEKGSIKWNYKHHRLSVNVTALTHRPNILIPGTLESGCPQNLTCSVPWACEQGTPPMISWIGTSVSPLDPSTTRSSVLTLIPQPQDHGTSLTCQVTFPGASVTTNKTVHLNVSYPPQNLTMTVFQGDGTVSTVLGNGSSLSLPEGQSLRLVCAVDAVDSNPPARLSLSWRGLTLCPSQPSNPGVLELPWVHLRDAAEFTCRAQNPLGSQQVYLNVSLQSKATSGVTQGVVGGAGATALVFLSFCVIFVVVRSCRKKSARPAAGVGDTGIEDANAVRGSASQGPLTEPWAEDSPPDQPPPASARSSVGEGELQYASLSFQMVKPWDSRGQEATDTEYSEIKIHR

Trypanosoma cruzi = test: Trypanosoma cruzi phosphomannomutase and mannose-1-phosphate guanylyltransferase assay; assay type: functional; conditions: 10 µM
[5] = molecular target: T2, Arginase-2, mitochondrial (Homo sapiens) (UniProt P78540); test: in vitro enzyme assay to detect the production of urea directly proportional to the activity of Arginase II; assay type: functional; conditions: 33.3 µM; note: in the data most compounds retested in dose-response had high values
T2 sequence (whole entry): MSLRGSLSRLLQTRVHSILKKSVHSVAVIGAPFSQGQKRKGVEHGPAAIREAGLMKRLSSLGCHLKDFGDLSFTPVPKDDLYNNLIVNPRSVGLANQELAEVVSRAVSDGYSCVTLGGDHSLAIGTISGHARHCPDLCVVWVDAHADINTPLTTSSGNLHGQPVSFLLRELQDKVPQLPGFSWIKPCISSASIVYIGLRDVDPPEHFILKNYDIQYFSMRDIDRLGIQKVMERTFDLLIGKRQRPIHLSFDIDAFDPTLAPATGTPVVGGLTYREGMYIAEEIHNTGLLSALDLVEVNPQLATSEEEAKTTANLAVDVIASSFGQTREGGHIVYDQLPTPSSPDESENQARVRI

[6] = molecular target: T3, Proteasome subunit beta (Trypanosoma cruzi) (UniProt O96673); test: Trypanosoma cruzi proteasome chymotrypsin-like activity (TcProtChymo) assay.; note: in the data most compounds retested in dose-response had high values; assay type: functional; conditions: 9.37 µM
T3 sequence (whole entry): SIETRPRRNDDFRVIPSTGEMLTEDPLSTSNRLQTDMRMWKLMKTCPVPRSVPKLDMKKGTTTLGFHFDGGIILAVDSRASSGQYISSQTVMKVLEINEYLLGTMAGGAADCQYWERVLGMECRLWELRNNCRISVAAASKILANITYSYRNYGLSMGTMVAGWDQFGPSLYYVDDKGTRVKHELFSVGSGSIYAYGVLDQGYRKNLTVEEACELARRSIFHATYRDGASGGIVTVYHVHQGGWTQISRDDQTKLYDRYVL

Homo sapiens = species on record: Homo sapiens; test: To identify inhibition of the IFN signalling (Jak-Stat) pathway via expression of an eGFP reporter gene under the control of an IFN-stimulated response element (ISRE) containing MxA promoter.; assay type: functional; conditions: 30 µM
[7] = molecular target: T4, Tyrosyl-tRNA synthetase, putative (Trypanosoma cruzi (strain CL Brener)) (UniProt Q4DSP6); test: Trypanosoma cruzi tyrosyl tRNA synthetase (TcYRS) _High Tyrosine SOP; assay type: functional; conditions: 30 µM; note: in the data most compounds retested in dose-response had high values
T4 sequence (whole entry): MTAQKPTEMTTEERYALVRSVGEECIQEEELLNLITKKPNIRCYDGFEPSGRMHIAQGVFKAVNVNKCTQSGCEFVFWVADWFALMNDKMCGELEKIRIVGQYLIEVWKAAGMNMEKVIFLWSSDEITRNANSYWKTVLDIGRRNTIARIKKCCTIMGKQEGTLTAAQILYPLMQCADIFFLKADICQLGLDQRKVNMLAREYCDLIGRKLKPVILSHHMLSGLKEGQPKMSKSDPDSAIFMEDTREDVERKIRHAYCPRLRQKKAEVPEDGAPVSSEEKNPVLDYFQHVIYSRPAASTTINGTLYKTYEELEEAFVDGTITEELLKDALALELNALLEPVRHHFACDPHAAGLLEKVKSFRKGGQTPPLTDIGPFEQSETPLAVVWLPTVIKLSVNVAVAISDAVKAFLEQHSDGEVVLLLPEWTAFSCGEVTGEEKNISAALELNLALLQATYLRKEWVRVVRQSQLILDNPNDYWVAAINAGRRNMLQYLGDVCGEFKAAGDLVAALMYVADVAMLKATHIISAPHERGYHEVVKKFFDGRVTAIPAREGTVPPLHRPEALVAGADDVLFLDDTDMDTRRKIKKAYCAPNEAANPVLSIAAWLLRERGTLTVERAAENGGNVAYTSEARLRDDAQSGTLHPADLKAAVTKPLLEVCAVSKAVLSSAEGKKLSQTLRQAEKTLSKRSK

[8] = molecular target: T4, Tyrosyl-tRNA synthetase, putative (Trypanosoma cruzi (strain CL Brener)); test: Trypanosoma cruzi tyrosyl tRNA synthetase (TcYRS) SOP; assay type: functional; conditions: 30 µM
[9] = molecular target: Chromo domain-containing protein 1 (Saccharomyces cerevisiae (strain ATCC 204508 / S288c) (Baker's yeast)) (UniProt P32657); test: ScCHD-1 Enzyme Inhibition Assay; assay type: functional; conditions: 30 µM; note: in the data most compounds retested in dose-response had high values
Chain of Chromo domain-containing protein 1 (Saccharomyces cerevisiae (strain ATCC 204508 / S288c) (Baker's yeast)) (P32657 whole entry, the tested form may be a part): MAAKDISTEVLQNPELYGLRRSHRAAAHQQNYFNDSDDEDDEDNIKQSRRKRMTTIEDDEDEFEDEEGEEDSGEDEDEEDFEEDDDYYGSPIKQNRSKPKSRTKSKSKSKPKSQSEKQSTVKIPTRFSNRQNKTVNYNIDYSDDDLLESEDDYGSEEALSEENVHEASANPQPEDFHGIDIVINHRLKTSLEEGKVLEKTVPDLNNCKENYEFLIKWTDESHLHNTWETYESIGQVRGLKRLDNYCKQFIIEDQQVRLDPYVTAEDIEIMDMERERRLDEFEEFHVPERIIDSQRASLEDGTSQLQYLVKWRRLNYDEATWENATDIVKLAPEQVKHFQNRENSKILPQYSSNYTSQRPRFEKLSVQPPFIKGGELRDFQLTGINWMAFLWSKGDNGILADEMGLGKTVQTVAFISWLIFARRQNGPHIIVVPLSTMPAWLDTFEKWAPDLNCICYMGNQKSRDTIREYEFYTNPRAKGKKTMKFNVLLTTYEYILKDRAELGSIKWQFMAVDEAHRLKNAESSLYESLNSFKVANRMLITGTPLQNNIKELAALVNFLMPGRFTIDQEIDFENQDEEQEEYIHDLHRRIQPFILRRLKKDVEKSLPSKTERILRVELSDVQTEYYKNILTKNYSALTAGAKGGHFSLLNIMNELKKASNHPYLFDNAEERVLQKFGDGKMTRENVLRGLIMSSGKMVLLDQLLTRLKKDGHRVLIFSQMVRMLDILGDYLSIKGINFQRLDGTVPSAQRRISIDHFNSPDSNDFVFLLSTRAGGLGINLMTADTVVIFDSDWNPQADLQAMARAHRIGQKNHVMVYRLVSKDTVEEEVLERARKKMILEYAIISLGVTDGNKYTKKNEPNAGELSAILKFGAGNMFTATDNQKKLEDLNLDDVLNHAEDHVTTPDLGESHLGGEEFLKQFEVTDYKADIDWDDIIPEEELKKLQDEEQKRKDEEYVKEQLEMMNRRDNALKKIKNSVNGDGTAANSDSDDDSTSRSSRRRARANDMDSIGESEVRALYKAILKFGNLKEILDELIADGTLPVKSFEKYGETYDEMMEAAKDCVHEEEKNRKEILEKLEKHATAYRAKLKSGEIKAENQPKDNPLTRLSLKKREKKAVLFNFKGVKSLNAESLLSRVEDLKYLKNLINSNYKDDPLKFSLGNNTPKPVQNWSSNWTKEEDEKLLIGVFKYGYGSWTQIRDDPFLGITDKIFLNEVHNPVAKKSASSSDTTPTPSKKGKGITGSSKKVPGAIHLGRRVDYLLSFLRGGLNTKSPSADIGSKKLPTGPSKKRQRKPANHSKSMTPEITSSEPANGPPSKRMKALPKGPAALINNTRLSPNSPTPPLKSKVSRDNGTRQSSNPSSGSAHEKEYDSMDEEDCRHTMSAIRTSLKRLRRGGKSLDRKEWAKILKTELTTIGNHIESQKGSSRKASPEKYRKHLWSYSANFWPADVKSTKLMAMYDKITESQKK

Chain of Protein translocase subunit SecA (Escherichia coli (strain K12)) (P10408 whole entry): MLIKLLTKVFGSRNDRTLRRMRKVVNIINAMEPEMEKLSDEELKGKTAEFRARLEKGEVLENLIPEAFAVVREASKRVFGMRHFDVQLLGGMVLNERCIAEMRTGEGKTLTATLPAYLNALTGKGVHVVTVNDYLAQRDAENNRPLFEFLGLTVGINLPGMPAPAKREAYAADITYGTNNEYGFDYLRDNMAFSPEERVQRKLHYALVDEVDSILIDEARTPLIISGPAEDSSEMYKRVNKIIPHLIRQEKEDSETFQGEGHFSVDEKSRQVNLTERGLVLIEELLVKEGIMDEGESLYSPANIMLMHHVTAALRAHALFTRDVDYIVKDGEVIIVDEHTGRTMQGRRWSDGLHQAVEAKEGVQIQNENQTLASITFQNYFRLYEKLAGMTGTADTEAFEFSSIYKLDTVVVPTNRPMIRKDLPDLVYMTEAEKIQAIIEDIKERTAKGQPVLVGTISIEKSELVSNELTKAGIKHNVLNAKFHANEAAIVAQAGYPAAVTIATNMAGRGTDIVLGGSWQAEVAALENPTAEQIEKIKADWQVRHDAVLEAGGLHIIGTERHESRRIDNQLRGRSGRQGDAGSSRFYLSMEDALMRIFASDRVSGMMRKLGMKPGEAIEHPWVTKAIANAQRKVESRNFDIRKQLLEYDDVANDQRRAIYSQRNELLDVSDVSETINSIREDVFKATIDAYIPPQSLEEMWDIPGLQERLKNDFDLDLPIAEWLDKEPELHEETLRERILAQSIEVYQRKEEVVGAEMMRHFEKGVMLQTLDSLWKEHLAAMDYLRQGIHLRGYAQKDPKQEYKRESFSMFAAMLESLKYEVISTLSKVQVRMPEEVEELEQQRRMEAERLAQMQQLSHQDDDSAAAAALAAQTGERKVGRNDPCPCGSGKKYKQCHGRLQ

Row | SMILES | Percent Effect [1] [%] | Percent Effect [2] [%] | Percent Effect [3] [%] | Percent Effect [4] [%] | Percent Effect (Trypanosoma cruzi) [%] | Percent Effect [5] [%] | Percent Effect [6] [%] | Percent Effect (Homo sapiens) [%] | Percent Effect [7] [%] | Percent Effect [8] [%] | Percent Effect [9] [%]
1 | CCc1nc(CN2CCN(c3ncnc4cc(F)ccc34)CC2)no1 | -8.93 | 0 | -0.509 | 2.81 | -3.44 | 0 | 9.65 | 75.3 | -3.23 | -6.17 | 1.03
2 | Cc1csc(CNC(=O)N(C)Cc2cnn(C)c2)n1 | -2.05 | 21.6 | -6.61 | 2.62 | 4.18 | -4.25 | 16.5 | 12.9 | 5.94 | 23.2 | -4.86
3 | CC(NC(=O)NCCCN(C)S(C)(=O)=O)c1ccncc1 (stereo unspecified) | -0.684 | 8.86 | 5.26 | -2.69 | -2.77 | 5.38 | 10.8 | 1.71 | 12.5 | 20.2 | -14.2
4 | Cc1cc(C(=O)N2CCCC(n3cncn3)C2)c(C)n1C1CC1 (stereo unspecified) | -2.41 | -3.8 | 2.66 | 1.98 | 1.54 | 2.37 | -1.54 | -3.71 | 2.08 | 2.53 | 11.1
5 | C[C@@H]1CN(C(=O)c2ccc(C#N)nc2)C[C@@]1(O)C1CC1 | -4.79 | 13.5 | -4.57 | 30.4 | 9.65 | -1.91 | 5 | 1.76 | 2.65 | 14.6 | -12.3
6 | CNS(=O)(=O)Cc1ccc(CNC(=O)c2cccc(C)n2)cc1 | -2.39 | 23.4 | 0.0556 | 2.86 | 4.12 | -3.92 | 5.57 | 15.5 | 11.7 | 21.9 | -7.52
7 | COc1ccccc1C1CNC(=O)c2nc(-c3ncc[nH]3)[nH]c2C1 (stereo unspecified) | -0.895 | 16.2 | -2.89 | 12.1 | 7.14 | 4.29 | 14.3 | 20.7 | 14.3 | 29.3 | -3.23
8 | CC(C)c1ncc(CN2C[C@@H](CN3CCC(CO)CC3)[C@@H](CO)C2)cn1 | -3.44 | 8 | -6.42 | 4.65 | 3.02 | 1.56 | 19.7 | 10.9 | 3.83 | 11.1 | -4.15
9 | Cc1noc(Cl)c1CCC(=O)N1CCN(c2ncccn2)CC1 | -1.95 | 10.5 | -1.41 | -4.66 | -11.1 | 5.75 | 7.02 | 21.6 | 5.42 | 13.6 | 1.74
10 | Cc1cnn(C2CN(CC(=O)NCCc3ccccc3)C2)c1 | -3.73 | -10.5 | 3.48 | 3.23 | 1.21 | -2.16 | -0.254 | 8.21 | 5.42 | 13.6 | 4.88
11 | Cc1noc(NC(=O)c2ccc(Br)cc2)n1 | -5.08 | 26.3 | -4.88 | 4.49 | 6.44 | 1.44 | 16.3 | 70 | 8.37 | 28.4 | -5.14
